Data from PubChem BioAssay.
Unmarked numbers belong to inactive results. The rule behind the calls is not given here.

Experiment: hESC survival regulators, cell-based (AID 493140);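 note: cells exposed to compounds for four days before counting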
Details: human embryonic stem cell survival screen; active compounds read high

Compared with `CCCCC[C@H](O)/C=C/C=C/C=C/[C@@H](O)C/C=C\CCCC(=O)O`, `CCCCC/C=C\C[C@@H](O)/C=C/C=C/C=C/[C@@H](O)CCCC(=O)O` is lower in survival: 92.6 for the first, 77.1 for the second.

Going from `CCCCC[C@H](O)/C=C/[C@@H]1[C@@H](CC(=O)CCC(=O)O)[C@@H](O)C[C@H]1O` to `C[C@@H](O)CCC[C@H](O)/C=C/[C@@H]1[C@@H](C/C=C\CCCC(=O)O)[C@@H](O)C[C@H]1O`, the survival falls from 104 to 102.

Going from `CCCCC[C@H](O)/C=C/C=C\C/C=C\CCCCCCC(=O)O` to `CCCCC[C@H](O)/C=C/C=C\C/C=C\CCCCC(=O)O`, the survival falls from 102 to 67.2.

Compared with `CCCCC/C=C\C=C\C(O)CCCCCCCC(=O)O` (centres undefined), `CCCCCC(O)/C=C/C=C\CCCCCCCC(=O)O` (centres undefined) is lower in survival: 83.9 for the first, 49.5 for the second.

Going from `COc1ccc2nccc(C(=O)O)c2c1` to `O=C(O)c1cc(NCc2cc(O)ccc2O)ccc1O`, the survival rises from 19.9 to 90.2.

Going from `Nc1ncc2[nH]cnc2n1` to `Nc1ncn(C2O[C@H](CO)[C@H](O)[C@@H]2O)c(=O)n1` (some centres undefined), the survival falls from 108 to 0.083.

Compared with `C[N+](C)(CCCOc1ccccc1)c1ccccc1`, `CCO[C@@H]1O[C@H](C(COCc2ccccc2)OCc2ccccc2)[C@@H](OCc2ccccc2)C1O` (some centres undefined) is higher in survival: 5.92 for the first, 10.8 for the second.

Compared with `CCCCC/C=C\C\C=C/C=C/C=C/[C@@H](SCC(N)C(=O)NCC(=O)O)[C@@H](O)CCCC(=O)O` (some centres undefined), `CCCCC/C=C\C\C=C/C=C/C=C/[C@@H](SCC(N)C(=O)O)[C@@H](O)CCCC(=O)O` (some centres undefined) is lower in survival: 109 for the first, 107 for the second.

First: C=C(C)[C@@H]1CC[C@]2(CO)CC[C@]3(C)[C@H](CC[C@@H]4[C@@]5(C)CCC(O)C(C)(C)[C@@H]5CC[C@]43C)[C@@H]12 (some centres undefined)
Second: CC1O[C@@H](O[C@@H]2C(CO)O[C@@H](OCC3O[C@@H](OC(=O)C45CC[C@@H](C)[C@H](C)[C@H]4C4=CC[C@@H]6[C@@]7(C)C[C@@H](O)[C@H](O)[C@@](C)(CO)C7CC[C@@]6(C)[C@]4(C)CC5)C(O)[C@H](O)[C@@H]3O)C(O)[C@@H]2O)C(O)[C@@H](O)[C@H]1O (some centres undefined)
The survival of the first is lower: 7.33 for the first, 9.83 for the second.

Compared with `CC(C)NCC1CCc2cc(CO)c([N+](=O)[O-])cc2N1` (centres undefined), `O=[N+]([O-])c1ccc(Oc2ccc(Br)cc2)c(C(O)[P+](=O)O)c1` (centres undefined) is higher in survival: 28.3 for the first, 83.4 for the second.

Compared with `CCCCCCCC[C@@H](O)/C=C/C=C/C=C\[C@@H](O)CCCC(=O)O`, `CCCCCC#CC[C@@H](O)/C=C/C=C/C=C\[C@@H](O)CCCC(=O)O` is lower in survival: 96.4 for the first, 71.7 for the second.

Going from `Cn1cnc2nc(NCCO)nc(NCc3ccccc3)c21` to `CC(C)c1cc(/C=C(\C#N)C(=O)NCCCc2ccccc2)cc(C(C)C)c1O`, the survival rises from 111 to 124.

Going from `CCCCCCCCCCCCC/C=C/[C@@H](O)[C@@H](N)COP(=O)(O)O` to `CCCCCCCCC1OC1CCCCCCCC(=O)O` (centres undefined), the survival rises from 87.9 to 92.8.

Going from `C=CCN1/C(=C\CO)[C@@H]2C[C@@H]3[C@H]1CC[C@@]31c3ccccc3N3/C=C4\C5N(/C=C/2C31)c1ccccc1[C@@]51CC[C@@H]2[C@H]1C[C@H]4/C(=C/CO)N2CC=C` (some centres undefined) to `NC(=O)c1ccc[n+]([C@H]2O[C@@H](COP(=O)([O-])OP(=O)(O)OC[C@H]3O[C@@H](n4cnc5c(N)ncnc54)C(O)[C@H]3O)C(O)[C@H]2O)c1` (some centres undefined), the survival falls from 26.5 to 4.5.

First: CC1(C)S[C@@H]2[C@H](NC(=O)C3(N)CCCCC3)C(=O)N2[C@H]1C(=O)O
Second: C[C@@]1(O)CCOC(=O)C1
The survival of the first is lower: 3.83 for the first, 4.42 for the second.

Compared with `CC/C=C\C/C=C\C/C=C\C/C=C\C/C=C\CCC(=O)O[C@H](COCCCCCCCCCCCCCCCC)COP(=O)([O-])OCC[N+](C)(C)C`, `CCCCCCCCCCCCC/C=C/[C@@H](O)[C@H](COP(=O)([O-])OCC[N+](C)(C)C)NC(=O)CCCCCCCCCCCCCCCCC` is lower in survival: 83.1 for the first, 81.8 for the second.

First: CCCCC/C=C\C/C=C\C=C\[C@@H](O)C/C=C\CCCC(=O)O
Second: CCCCC/C=C\C/C=C\C/C=C\C=C\C(O)CCCC(=O)O (centres undefined)
The survival of the first is higher: 129 for the first, 122 for the second.

Going from `CCCCC/C=C\C[C@@H](O)/C=C/C=C\CCC(=O)O` to `CC/C=C\C[C@H](O)/C=C/C=C\C/C=C\C/C=C\CCCC(=O)O`, the survival rises from 67.7 to 122.

Going from `CCCCCCCN[C@H]1CCC[C@@H]1CCCCCCC(=O)O` to `CCCCC/C=C\C\C=C/C=C/C=C/[C@@H](O)[C@@H](O)CCCC(=O)O`, the survival rises from 114 to 116.

Compound `N#CC(C#N)=C(N)/C(C#N)=C/c1cc(O)c(O)c(O)c1` has a survival of 82.2.
